PriA SSB inh = inhibitors of Klebsiella pneumoniae PriA binding to SSB C-terminal tail. AlphaScreen SSBct-PriA binding, biotinylated peptide. inhibition, % at 33 µM. 430,000 compounds, 0.6% hits; in the data active = inhibition mostly above about 37%, no sharp cut-off; inactive = mostly below about 20%;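 note: plate controls were negative control peptide for no effect and reference peptide for full effect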
BoNT-A LC inh2 = blocks Botulinum neurotoxin A light chain protease; 360,000 compounds, 0.17% hits; multiplex microsphere protease substrate cleavage, flow cytometry; inhibition, % at 10 µM; AID 588499; note: plate controls were buffer without enzyme for full effect and enzyme alone for no effect
BoNT F protease = blocks Botulinum neurotoxin F light chain protease; Multiplex microsphere protease cleavage assay, flow cytometry; 360,000 compounds, 0.22% hits; inhibition, % at 10 µM; in the data active = inhibition above about 35%, passing the limit was not always enough; inconclusive = no clear call, values can overlap the other calls; note: plate controls were buffer without enzyme for full effect and enzyme alone for no effect
Anthrax LF prot = inhibitors of Bacillus anthracis lethal factor protease | P15917 | multiplex microsphere protease cleavage assay, LF | inhibition, % at 10 µM | 360,000 compounds, 0.12% hits; note: plate controls were buffer without enzyme for full effect and enzyme alone for no effect
Target sequence (P15917 whole entry, looked up): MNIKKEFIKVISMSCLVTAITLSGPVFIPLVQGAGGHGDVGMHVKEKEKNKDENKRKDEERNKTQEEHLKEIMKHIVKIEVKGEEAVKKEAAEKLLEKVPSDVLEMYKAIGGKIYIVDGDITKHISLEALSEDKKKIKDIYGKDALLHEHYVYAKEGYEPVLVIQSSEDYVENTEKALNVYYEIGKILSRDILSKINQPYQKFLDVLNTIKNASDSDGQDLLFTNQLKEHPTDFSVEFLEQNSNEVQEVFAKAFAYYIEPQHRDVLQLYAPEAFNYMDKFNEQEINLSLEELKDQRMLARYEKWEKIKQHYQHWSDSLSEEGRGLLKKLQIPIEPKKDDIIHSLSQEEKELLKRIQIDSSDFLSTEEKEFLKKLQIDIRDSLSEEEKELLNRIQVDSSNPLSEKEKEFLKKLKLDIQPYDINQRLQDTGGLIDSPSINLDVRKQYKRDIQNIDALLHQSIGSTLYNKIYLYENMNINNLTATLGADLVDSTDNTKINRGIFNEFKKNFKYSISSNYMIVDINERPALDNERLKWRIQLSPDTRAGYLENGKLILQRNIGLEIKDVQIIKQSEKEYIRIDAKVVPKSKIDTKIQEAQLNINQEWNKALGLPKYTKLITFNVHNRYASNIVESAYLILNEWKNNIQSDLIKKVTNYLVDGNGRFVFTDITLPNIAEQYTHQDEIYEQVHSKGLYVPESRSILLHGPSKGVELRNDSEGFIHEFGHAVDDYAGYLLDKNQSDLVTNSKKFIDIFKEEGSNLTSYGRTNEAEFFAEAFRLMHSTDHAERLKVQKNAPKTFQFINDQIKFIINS
Autofluor counter = flagged as autofluorescent in microsphere protease counterscreen; 360,000 compounds, 3.1% hits; AID 624483; compound autofluorescence counterscreen, microsphere flow cytometry; active compounds read high; fluorescence intensity (no concentration beside the values); in the data active = fluorescence intensity above about 16000; inconclusive = no clear call, values can overlap the other calls
Starred values were filed as active, the others as inactive; ? = inconclusive; . = not tested or not shown; + = active, no number. Compounds with a hit are over-represented: about 3.1% of the library has one in this group of screens. Cut-off read from the data, not from the text of the source, unless noted: active = inhibition above about 30%; inconclusive = no clear call, values can overlap the other calls; inactive = below that.

SMILES	PriA SSB inh	BoNT-A LC inh2	BoNT F protease	Anthrax LF prot	Autofluor counter
CCOC(=O)c1c(-c2ccccc2)oc2ccc(O)c(CN(C)C)c12	-6.7	1.1	-12.4	-0.8	8808
COc1ccc(CCNC(=O)C2CC(=O)N(C3CCCCCCC3)C2)cc1OC (stereo not given)	1.8	-3.1	-3.4	-1.6	24165*
COC(=O)c1ccc(CSc2ncn[nH]2)o1	-7.3	?	-3.2	1.5	20355*
OC(CN1CCN(Cc2cc(F)ccc2F)CC1)C1CC1 (stereo not given)	-16.0	.	.	.	.
COC(=O)c1c(O)c2ccccc2[nH]c1=O	4.5	7.6	12.2	3.5	19580*
Cc1ccc(-c2ccc(CCC(=O)O)n2-c2ccc(O)cc2)cc1	3.3	2.0	-0.7	-1.2	10421
O=C(c1nc2ccccc2s1)N1CCC(c2cccs2)CC1	-40.0	.	.	.	.
COc1ccccc1C(=O)Nc1ccc2oc(-c3ccc(F)cc3)nc2c1	-6.9	-1.9	-1.1	-0.2	17405*
c1ccc(-c2nc(-c3ccncc3)n[nH]2)nc1	27.6	-1.7	-12.2	-4.7	5742
CC(=NNC(=S)N(Cc1ccccn1)Cc1ccccn1)c1cnccn1	94.5*	16.3	44.9*	40.0*	4053
CCNC(=O)CSc1nnc(-c2cccc(S(=O)(=O)N(CC)CC)c2)n1CCc1ccccc1	0.7	-0.3	-0.4	-1.5	20492*
COc1ccc(N(CC(=O)Nc2cc(Cl)ccc2OC)S(=O)(=O)c2c(C)noc2C)cc1	-10.3	?	-4.7	-3.2	20289*
CCc1nnc2sc(-c3ccc(NC(=O)c4ccco4)cc3)nn12	-16.0	-1.9	-3.2	-0.9	16661*
CCNC(=O)CSc1nnc(-c2ccc(OC)cc2)n1CC(C)C	-12.0	3.3	2.5	-10.1	21420*
Cc1oncc1C(=O)Nc1ccc2c(c1)N(C(=O)C1CCCC1)CC2	3.0	.	.	.	.
CCOC(=O)Nc1ccc(OC(=O)Oc2ccc(NC(=O)OCC)cc2)cc1	-7.5	0.3	1.6	5.6	3468
Nc1nnnn1/N=C/c1ccccc1OCc1ccc(Cl)cc1	.	-1.0	-2.6	-3.3	4439
CCOC(=O)N1CCN(C(=O)CN2CC(c3nc(-c4ccsc4)no3)C2)CC1	-7.0	.	.	.	.
COc1ccc(OC)c2sc(N(CCN3CCOCC3)C(=O)c3ccc4c(c3)CCCC4)nc12	41.0*	.	.	.	.
COc1ccc(NC(=O)CCCN(C)S(=O)(=O)c2ccc3c(c2)C(=O)c2ccccc2C3=O)cc1	-10.0	.	.	.	.
O=C(Nc1sc2c(c1C(=O)O)CCCC2)c1cccs1	4.7	-0.7	-2.7	-1.5	24122*
COc1cccc(OCC(=O)NCCn2ncc3c(=O)n(Cc4cccc(C)c4)cnc32)c1	-15.0	.	.	.	.
CC1(C(=O)Nc2nccs2)Cc2ccccc2C(=O)O1 (stereo not given)	-9.7	0.4	2.5	-0.8	10744
O=C(CNC(=O)c1ccccc1F)NC1CC1	-8.6	?	2.4	2.0	19571*
O=C1CCc2cc(S(=O)(=O)N3CCC4(CC3)OCCS4)cc3c2N1CC3	-22.0	.	.	.	.
SMILES	PriA SSB inh	BoNT-A LC inh2	BoNT F protease	Anthrax LF prot	Autofluor counter
C=CCNC(=O)c1ccc(N(CC=C)S(C)(=O)=O)cc1	-22.4	0.6	11.6	-3.1	4837
Cc1onc(-c2c(Cl)cccc2Cl)c1C(=O)NCCN1CCOCC1	8.9	0.5	7.1	-0.1	10476
COC(=O)c1sc(N)c(C(=O)OC)c1COC(=O)C1CC(=O)N(Cc2ccco2)C1 (stereo not given)	0.4	2.0	1.2	-0.1	21636*
Cc1sc(NC(=O)c2ccco2)c(CN2CCCCC2)c1C	-7.0	-1.2	-5.1	9.0	9701
Cc1ccc(C(O)c2nc3ccccc3n2C)cc1 (stereo not given)	-3.8	-1.8	35.4*	-18.4	4123
O=C(Nc1ccn2nccc2c1)c1csc(-c2ccccc2)n1	-7.0	.	.	.	.
Cc1sc(N)c(C(N)=O)c1C	12.0	.	.	.	.
O=C(Nc1cccn2ncnc12)c1ccc(Cl)cc1	-3.5	?	-6.2	-9.3	23079*
CCN(c1ccc(C)c(C)c1)S(=O)(=O)c1ccc2c(c1)CCN2C(=O)CCC(=O)O	-6.2	-1.0	-15.6	-4.4	12888
COCCN(CCOC)S(=O)(=O)c1ccc(C(=O)Nc2cccc3c2C(=O)NC3=O)cc1	-6.0	.	.	.	.
Cc1ccc(N=c2c([N+](=O)[O-])nn(-c3ccccc3)n2O)c(C)c1	36.8	-3.5	-5.4	-2.2	17460*
CC(=NNc1cc(C)nc(-c2ccccc2O)n1)c1ccccc1	-37.0	.	.	.	.
COc1cccc(C2C(C(=O)OC(C)C)=C(C)Nc3ncnn32)c1 (stereo not given)	-12.3	?	-5.1	-10.1	20726*
O=C(Nc1ccc(F)cc1F)c1cc(-c2ccco2)on1	-10.7	?	0.3	-1.4	23169*
CCc1ccc(C([O-])=C(C(=S)NCCN2CCOCC2)[n+]2ccccc2)cc1	12.9	.	.	.	.
CC(=O)NC1(C(F)(F)F)NC(=O)N(C2CCCCC2)C1=O (stereo not given)	-3.0	-0.3	3.0	-0.6	22952*
Cc1cc(=O)n(-c2ccc3ccccc3n2)[nH]1	0.4	-0.3	-0.3	1.0	17043*
O=C(CCc1n[nH]c(=O)[nH]c1=O)N1CCOCC1	-10.0	0.1	3.7	-0.1	6245
Oc1ccc2ccccc2c1C1Nc2cccc3cccc(c23)N1	16.7	-1.2	-9.7	-6.7	23653*
CC(=O)N1N=C(c2cccs2)CC1c1cccc([N+](=O)[O-])c1 (stereo not given)	2.1	-0.4	5.0	-7.9	3336
CCOC(=O)c1cnc(-n2nc(C)cc2C)nc1N(C)C	13.8	0.4	1.6	-1.0	22817*
Cc1ccc(S(=O)(=O)Cc2ccc(C(=O)N3CCC4(CC3)OCCO4)o2)cc1	-2.3	1.3	2.3	-2.6	20005*
CC(C(=O)NC1CCCC1)N(C(=O)Cn1nnc(-c2ccc(F)cc2)n1)c1ccccc1F (stereo not given)	-5.4	0.6	5.0	-2.9	4115
COc1ccc(C)cc1-n1nnnc1SCC(=O)N1CCC(C(=O)Nc2nccs2)CC1	2.0	?	-2.0	-0.9	23303*
Cc1nc(-c2ccc(S(=O)(=O)NCC(C)(O)c3cc4ccccc4o3)cc2)co1 (stereo not given)	9.0	.	.	.	.
SMILES	PriA SSB inh	BoNT-A LC inh2	BoNT F protease	Anthrax LF prot	Autofluor counter
O=C(COc1cccc(C(F)(F)F)c1)Nc1ccc(S(=O)(=O)N2CCCC2)cc1	-7.4	-4.6	-10.5	-3.5	25851*
O=C(CSCc1ccc(Br)cc1)N1CCOCC1	-2.8	-0.3	-1.8	-0.3	10667
Cc1cccc(OC2CCN(C(=O)c3ccccn3)CC2)n1	-14.0	.	.	.	.
COc1ccc(-c2nnc(SCC(=O)OC3CCCCC3)o2)cc1OC	-13.6	2.6	4.6	-0.8	19136*
COCCNC(=O)CSc1nc2cc3c(cc2c(=O)n1Cc1ccco1)OCO3	-14.5	1.2	8.6	-12.7	8652
COCCCNc1oc(-c2ccc(F)cc2)nc1S(=O)(=O)c1ccc(Br)cc1	-15.0	.	.	.	.

Source: PubChem
